Data taken from paper PMC5540273 (PLoS ONE, 2017).

How the values were obtained:
Settings in all cases: concentration: 1 μM, replicates: in singlicate; n = 1
BIKE = test system: T1, BIKE
T1 construct: gene BMP2K

BLK = test system: BLK
BMPR1A = test system: BMPR1A
BMPR1B = test system: BMPR1B
BMPR2 = test system: BMPR2
BMX = test system: BMX
BRAF = test system: BRAF
BRK = test system: T2, BRK
T2 construct: gene PTK6

BRSK1 = test system: BRSK1
BRSK2 = test system: BRSK2
BTK = test system: BTK
BUB1 = test system: BUB1
CAMK1B = test system: CAMK1B
CAMK1D = test system: CAMK1D
CAMK1G = test system: CAMK1G
CAMK1 = test system: CAMK1
CAMK2A = test system: CAMK2A
CAMK2B = test system: CAMK2B
CAMK2D = test system: CAMK2D
CAMK2G = test system: CAMK2G
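Also: KINOMEscan kinase panel screen.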

| SMILES | %Inh (BIKE) [%] | %Inh (BLK) [%] | %Inh (BMPR1A) [%] | %Inh (BMPR1B) [%] | %Inh (BMPR2) [%] | %Inh (BMX) [%] | %Inh (BRAF) [%] | %Inh (BRK) [%] | %Inh (BRSK1) [%] | %Inh (BRSK2) [%] | %Inh (BTK) [%] | %Inh (BUB1) [%] | %Inh (CAMK1B) [%] | %Inh (CAMK1D) [%] | %Inh (CAMK1G) [%] | %Inh (CAMK1) [%] | %Inh (CAMK2A) [%] | %Inh (CAMK2B) [%] | %Inh (CAMK2D) [%] | %Inh (CAMK2G) [%] |
| --- | --- | --- | --- | --- | --- | --- | --- | --- | --- | --- | --- | --- | --- | --- | --- | --- | --- | --- | --- | --- |
| CS(=O)(=O)CCNCc1nc(-c2ccc3ncnc(Nc4ccc5c(cnn5Cc5ccccc5)c4)c3c2)cs1.Cl.Cl [GW569716] | 0 | 38 | 0 | 0 | 16 | 2 | 0 | 17 | 0 | 0 | 20 | 49 | 0 | 9 | 0 | 11 | 0 | 0 | 6 | 16 |
| O=C(Nc1n[nH]c2cc(-c3ccsc3)ccc12)C1CC1 [SB-732932] | 54 | 0 | 27 | 22 | 32 | 15 | 9 | 0 | 59 | 61 | 10 | 20 | 2 | 0 | 23 | 30 | 20 | 11 | 12 | 15 |
| CC(C)c1ccc(O)cc1Nc1ccnc2ccc(C(F)(F)F)cc12 [GW482059] | 13 | 30 | 0 | 0 | 0 | 0 | 0 | 0 | 1 | 5 | 0 | 13 | 27 | 0 | 0 | 0 | 0 | 0 | 0 | 1 |
| Cc1ccc(NC(=O)Nc2ccc(Cl)c(C(F)(F)F)c2)cc1-c1ccc(C(=O)Nc2ccncc2)cc1 [GSK1398470] | 8 | 7 | 6 | 0 | 0 | 21 | 73 | 29 | 7 | 0 | 0 | 9 | 2 | 15 | 12 | 17 | 0 | 4 | 13 | 25 |
| CNC(=O)c1ccc(C)c(-n2c(C)cc(OCc3ccc(F)cc3F)c(Br)c2=O)c1 | 3 | 0 | 39 | 0 | 0 | 0 | 0 | 0 | 0 | 0 | 0 | 0 | 0 | 0 | 0 | 0 | 0 | 0 | 0 | 0 |
| COc1ccc(CSc2nnc(-c3ccc4nccn4c3)o2)cc1C(F)(F)F | 18 | 1 | 0 | 21 | 3 | 0 | 9 | 0 | 14 | 3 | 15 | 0 | 8 | 0 | 22 | 5 | 2 | 32 | 11 | 16 |
| COc1ccc2cc(-c3nc(-c4ccccc4C(C)C)[nH]c3-c3ccncc3)ccc2c1 [SB-660566] | 0 | 0 | 17 | 0 | 5 | 0 | 6 | 22 | 4 | 10 | 0 | 89 | 31 | 7 | 0 | 7 | 0 | 0 | 2 | 4 |
| CNc1nc(-c2ccc3c(N)n[nH]c3c2)cc(N2C[C@@H](C(=O)Nc3ccccc3)CC[C@H]2C)n1 [GSK2298859] | 36 | 0 | 0 | 0 | 0 | 15 | 0 | 9 | 0 | 21 | 0 | 22 | 6 | 25 | 6 | 28 | 87 | 82 | 21 | 21 |
| CC(=O)c1c(C)c2cnc(Nc3ccn(C)n3)nc2n(C2CCCC2)c1=O | 22 | 0 | 0 | 0 | 0 | 0 | 3 | 8 | 0 | 0 | 0 | 2 | 8 | 0 | 1 | 0 | 0 | 0 | 13 | 9 |
| CCc1ccc(-c2ccc3c(c2)-c2n[nH]cc2S(=O)(=O)N3C)cc1 | 12 | 9 | 0 | 0 | 0 | 0 | 0 | 0 | 0 | 4 | 0 | 0 | 0 | 0 | 0 | 0 | 0 | 0 | 21 | 5 |
| COc1ccc(Nc2nccc(N3CCC(NC(=O)C(C)c4ccc(Cl)cc4)C3)n2)cc1 (stereo not shown) [GSK1379735] | 25 | 33 | 19 | 0 | 4 | 27 | 0 | 0 | 7 | 0 | 0 | 17 | 5 | 14 | 0 | 9 | 14 | 25 | 1 | 15 |
| COC(=O)C(Cc1ccccc1)NC(=O)NC1CCN(c2ccnc(Nc3ccc(F)cc3)n2)C1 (stereo not shown) [GSK1379714] | 17 | 10 | 0 | 0 | 22 | 29 | 0 | 12 | 0 | 0 | 30 | 32 | 34 | 4 | 9 | 2 | 0 | 0 | 8 | 24 |
| CCn1c(-c2c(N)noc2C)nc2cnccc21 [SB-737856] | 22 | 0 | 0 | 0 | 3 | 0 | 0 | 0 | 6 | 0 | 0 | 20 | 0 | 0 | 0 | 0 | 0 | 0 | 0 | 0 |
| CNCc1ccc2nc(NC(=O)c3ccc(C(C)(C)C)cc3)cn2c1 | 15 | 0 | 17 | 14 | 19 | 0 | 18 | 2 | 9 | 0 | 32 | 26 | 33 | 1 | 0 | 1 | 4 | 2 | 1 | 12 |
| CS(=O)(=O)CCNCc1nc(-c2ccc3ncnc(Nc4ccc(OCc5ccccc5)c(Cl)c4)c3c2)cs1.Cl [GW582764] | 0 | 48 | 0 | 0 | 15 | 0 | 2 | 3 | 0 | 0 | 35 | 62 | 4 | 3 | 0 | 9 | 0 | 0 | 1 | 18 |
| CC(C)c1cc(-c2ccc3c(N)n[nH]c3c2)nc(N)n1 [GSK2250882] | 72 | 5 | 0 | 0 | 4 | 18 | 0 | 14 | 40 | 22 | 0 | 60 | 0 | 23 | 6 | 21 | 0 | 0 | 8 | 23 |
| COc1ccc(Nc2nccc(N3CCC(NC(=O)C(C)c4ccc(Cl)cc4)CC3)n2)cc1 (stereo not shown) [GSK1379812] | 36 | 5 | 0 | 0 | 7 | 28 | 0 | 0 | 0 | 13 | 0 | 6 | 32 | 23 | 13 | 25 | 0 | 0 | 14 | 36 |
| Cc1c(Cn2c(C)c(C)n3c(=O)cc(N4CCOCC4)nc23)cccc1C(F)(F)F [GSK2328680] | 2 | 29 | 6 | 0 | 5 | 14 | 0 | 6 | 0 | 0 | 0 | 2 | 0 | 5 | 2 | 7 | 0 | 0 | 0 | 15 |
| CC(=O)c1c(C)c2cnc(Nc3ccc(N4CCNCC4)cn3)nc2n(C2CCCC2)c1=O | 0 | 0 | 15 | 0 | 0 | 0 | 0 | 0 | 0 | 0 | 0 | 0 | 0 | 2 | 0 | 0 | 0 | 0 | 0 | 0 |
| O=C1NC(=O)C(c2ccc(Cl)cc2)=C1Nc1cccc(Cl)c1 [SB-317651] | 0 | 12 | 0 | 0 | 0 | 3 | 0 | 0 | 0 | 1 | 0 | 0 | 3 | 4 | 0 | 0 | 0 | 0 | 0 | 0 |
